# Screening results from PubChem.
# IL-1B inflam inh: qHTS for Inhibitors of Inflammasome Signaling: IL-1-beta AlphaLISA Primary Screen; THP-1 LPS/ATP IL-1B secretion, AlphaLISA, 16 h; hits give low values; AID 743279, 2014; 360,000 tested, 4.7% active; activity change, % at 57.5 µM; in the data active means activity change below about -50%; inconclusive means mostly about -30% to -49%
#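 Secreted IL-1B measured by AlphaLISA bead assay after 16 h compound exposure of THP-1 cells; compounds (final up to 57.5 uM) added 1 h before LPS (250 ng/mL) and ATP (1.25 mM) stimulation; lower signal means less secretion.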
# TDP1 inh: qHTS Assay for Inhibitors of Tyrosyl-DNA Phosphodiesterase (TDP1); Tyrosyl-DNA phosphodiesterase 1 (Homo sapiens), Q9NUW8; recombinant TDP1, AlphaScreen DNA substrate cleavage; Potency, µM (top dose mostly 130 µM), actives largely listed as inhibitors; 350,000 tested, 0.28% active; AID 485290, 2010; further: nearly all actives have a fitted effect of over 40% in size
# Target sequence (Q9NUW8 whole entry, looked up): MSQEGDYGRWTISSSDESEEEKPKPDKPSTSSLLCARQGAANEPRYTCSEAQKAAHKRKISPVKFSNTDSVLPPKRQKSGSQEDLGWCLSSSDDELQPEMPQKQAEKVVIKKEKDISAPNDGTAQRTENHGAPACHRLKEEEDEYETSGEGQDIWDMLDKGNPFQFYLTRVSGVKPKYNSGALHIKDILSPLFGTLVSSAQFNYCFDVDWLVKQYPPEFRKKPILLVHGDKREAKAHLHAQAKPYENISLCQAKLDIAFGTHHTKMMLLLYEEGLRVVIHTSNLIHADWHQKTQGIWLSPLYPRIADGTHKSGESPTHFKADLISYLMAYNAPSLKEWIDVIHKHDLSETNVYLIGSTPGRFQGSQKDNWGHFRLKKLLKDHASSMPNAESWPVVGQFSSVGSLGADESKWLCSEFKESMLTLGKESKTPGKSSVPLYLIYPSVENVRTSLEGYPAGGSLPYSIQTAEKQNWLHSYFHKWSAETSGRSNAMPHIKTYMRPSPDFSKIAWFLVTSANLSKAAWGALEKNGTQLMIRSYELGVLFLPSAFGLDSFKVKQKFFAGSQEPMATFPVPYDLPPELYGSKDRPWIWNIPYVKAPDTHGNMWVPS
#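 Signal: AlphaScreen proximity between streptavidin donor and anti-FITC acceptor beads on intact substrate. Reaction: Tdp1 1 nM, substrate 15 nM final, 5 min RT after 15 min compound preincubation.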
# DT40 TDP1 no CPT: qHTS for Inhibitors of human tyrosyl-DNA phosphodiesterase 1 (TDP1): qHTS in cells in absence of CPT | DT40 Tdp1-/- hTDP1 cells, no CPT, ATP luminescence, 48 h | 420,000 tested, 15% active | Potency, µM (doses to about 46.2 µM), hits mostly inhibitors | AID 686978, 2013; further: nearly all actives have a fitted effect of over 55% in size
#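 Growth of hTDP1-complemented DT40 Tdp1-knockout cells is measured by ATP luminescence after at least 48 hr compound exposure at 37 °C, with DMSO substituting for the 20 nM CPT used in the parallel screen.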
# TDP1 cell CPT: qHTS for Inhibitors of human tyrosyl-DNA phosphodiesterase 1 (TDP1): qHTS in cells in presence of CPT; 420,000 tested, 12% active; Potency, µM (top dose mostly 46.2 µM), most hits filed as inhibitors; chicken DT40 Tdp1-/-;hTDP1 cells + 20 nM CPT, ATP luminescence, 48 h; AID 686979, 2013; further: nearly all actives have a fitted effect of over 55% in size
#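 Chicken DT40 Tdp1-/- cells stably complemented with human TDP1 were seeded at 400 cells/well in medium containing 20 nM camptothecin, exposed to pin-transferred compounds, and grown at 37 °C for at least 48 hr. Viability was read as ATP luminescence.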
# HepG2 viability: qHTS for Inhibitors of TGF-b: Cytotox Counterscreen. HepG2 CAGA-GFP viability, ATP luminescence, 18 h. Potency, µM (doses to about 46.1 µM), most hits filed as cytotoxic. 410,000 tested, 0.76% active. AID 588856, 2011
#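 HepG2 CAGA-GFP cells (1000/well, DMEM with 1% FBS) received compound, then TGF-beta at 500 pg/mL final, and were incubated 18 hours at 37 degrees C. Viability was read by CellTiter-Glo luminescence. Media-only wells were set as complete cell-killing and DMSO as no toxicity.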
# TGFb inhibitor: qHTS for Inhibitors of TGF-b; Potency, µM (titrated, usually from 46.1 µM), usual class: inhibitors; AID 588855, 2011; HepG2 CAGA-GFP TGF-b/SMAD3 reporter, GFP fluorescence, 18 h; TGF-beta stimulated, 500 pg/mL final; 410,000 tested, 1.2% active; further: nearly all actives have a fitted effect of over 65% in size
#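 Inhibition of TGF-beta-driven CAGA-GFP reporter expression in HEPG2 cells is measured by cellular GFP fluorescence after 18 h stimulation with 500 pg/mL recombinant TGF-beta in 1% FBS medium at 37 degrees C.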
# A number is an active result; - = inactive; ? = inconclusive; . = no result shown; [ ] = dose if it differs, or a comment. Shown are actives, neighbours in structure and some others; about 18% of the full set was active somewhere. Unless noted, the call rests on the fitted dose curve; in most records, active means well fitted curve in the direction sought with a large enough effect; inconclusive means small, poorly fitted or top-dose-only effect, or another doubt; inactive means no such curve, though single readings can be large; an effect the other way counts as inactive or inconclusive.
SMILES,IL-1B inflam inh,TDP1 inh,DT40 TDP1 no CPT,TDP1 cell CPT,HepG2 viability,TGFb inhibitor
COc1ccc(C(C(=O)NC2CCCC2)N(C(=O)c2snc(-c3ccc(F)cc3)c2N)c2ccc(F)cc2)cc1 (configuration not stated),-,-,14.6µM,9.2µM,-,-
O=C1CCCC=C1[C@H](CCc1ccccc1)OC(=O)c1ccc(Br)cc1,.,-[21 µM],.,.,.,.
COc1ccc(-n2c(C)cc(/C=C3/SC(=S)N(C)C3=O)c2C)cc1,-,-,18µM,21µM,-,-
CSc1nc2sc3c(c2c(=O)n1-c1ccccc1)CCC(C(C)(C)C)C3 (configuration not stated),.,.,0.92µM,?,-,-
Cc1onc(-c2c(F)cccc2Cl)c1C(=O)OCC(=O)N(C)c1ccccc1,-,.,0.92µM,1.3µM,-,-
O=C(CCN1C(=O)/C(=C/C=C/c2ccccc2)SC1=S)Nc1ccccn1,-,-,?,16µM,-,-
Cc1c(C2(O)CCCCC2)[nH]c2cnccc12,-,-,-,-,-,-
CCOc1cc(CNCCCN2CCOCC2)cc(Cl)c1OCC(=O)NC(C)(C)C,-,.,?,?,-,-
O=C(Cn1cc(S(=O)(=O)Cc2ccccc2)c2ccccc21)Nc1ccccc1,-,-,-,-,-,-
O=C(NCC1CC1)C1(C(F)(F)F)CC(CCCO)CCCO1 (configuration not stated),-,-,-,-,-,-
Cc1c(C(=O)Nc2cccc(-c3nc4ccccc4s3)c2)oc2ccccc12,.,-,18µM,16µM,-,-
COc1ccc(C2C(=O)N(C3CCCCCC3)CC(=O)N2Cc2ccccc2)cc1OC (configuration not stated),-,-,?,?,-,-
CCOC(=O)[C@@H](C)N(C(=O)OC(C)(C)C)S(=O)(=O)N(Cc1ccccc1)[C@@H](C(=O)OC)C(C)C,.,.,?,?,-,?
COc1ccccc1N(Cc1cc2cccc(C)c2[nH]c1=O)C(=O)c1cccc(Cl)c1,.,-,21µM,13µM,-,-
COc1ccccc1CNc1ncncc1-c1ccc(C(=O)N(C)C)cc1,.,.,-,-,.,.
COc1cccc(C(=O)c2cn(CC(=O)NCc3ccccc3Cl)c3nc(C)ccc3c2=O)c1,.,-,?,?,-,-
Cc1cccn2c(=O)c3cc(C(=O)NC4CCCC4)c(=N)n(CC4CCCO4)c3nc12 (configuration not stated),-,-,?,-,-,-
CCOc1ccc(C2=C(C=Nc3c(C)n(C)n(-c4ccccc4)c3=O)C(c3ccc(F)cc3)c3ccccc3O2)cc1 (configuration not stated),-,-,?,23µM,-,-
CCOC(=O)c1ccc(NC(=O)CCc2nc(-c3ccccc3Cl)no2)cc1,-,-,15µM,16µM,-,-
COc1cc(NC(=O)CSc2nc3nc(C)c(Cc4ccccc4)c(C)n3n2)cc(OC)c1,.,-,8.2µM,21µM,-,-
CC(C)COc1cccc(-c2cc(C(=O)Nc3ccon3)c3ccccc3n2)c1,-,-,10µM,16µM,-,-
O=c1cc(-c2ccccc2)[nH]n1-c1ccccc1,-,.,?,?,-,?
CCc1ccccc1NC(=O)CN(C)C(=O)COC(=O)c1c(Cl)cccc1Cl,-,-,?,-,-,-
NC(=O)C1C2C=CC(C2)C1c1ccccc1 (configuration not stated),-,.,-,-,-,-
Cc1ccc(S(=O)(=O)c2cc3c(=O)n4ccccc4nc3n(Cc3ccco3)c2=N)cc1C,-,-,?,?,-,-
SMILES,IL-1B inflam inh,TDP1 inh,DT40 TDP1 no CPT,TDP1 cell CPT,HepG2 viability,TGFb inhibitor
CCn1c(SCC(=O)c2[nH]c(C)c(C(C)=O)c2C)nnc1-c1cccs1,-,-,18µM,?,-,-
Cc1ccccc1N(C(=O)Cn1nnc(-c2ccc(F)cc2)n1)C(C(=O)NC(C)(C)C)c1ccncc1 (configuration not stated),-57,-,-,-,-,-
O=C(Cn1ncc2c3ccccc3n(Cc3cccc(Cl)c3)c2c1=O)NC1CCCCCC1,.,-,6.5µM,8.2µM,-,-
O=C(COc1cccc(Cl)c1)N/N=C\c1cc2ccccc2nc1Cl,-,-,?,?,-,-
CN[C@H]1[C@H](O)[C@@H](O[C@@H]2[C@H](O)[C@@H](O[C@H]3OC(CN)=CC[C@H]3N)[C@@H](N)C[C@H]2N)OC[C@@]1(C)O,.,-[21 µM],.,.,.,.
CC1(c2ccc(Cl)cc2)NC(=O)N(CC(=O)NCc2ccc(F)cc2)C1=O (configuration not stated),-,-,-,-,-,-
CC(=O)OC1CC2C(C)(C)C(O)CC(O)[C@@]2(C)C2CC[C@@]3(C)C(=CC(=O)OC3c3ccoc3)[C@]12C (some centres not stated),.,-,?,?,.,.
CCCNC(=O)C1CCCN(S(=O)(=O)c2ccc3c(c2)CC(C)N3C(=O)C2CC2)C1 (configuration not stated),-,.,?,?,-,?
O=C(NN=Cc1ccccc1)NN=Cc1ccccc1,-,.,?,-,-,-
CCCN1CCC(=O)N(C(CSc2ccc(OC)cc2)c2ccccc2)CC1 (configuration not stated),.,-,.,.,-,?
Oc1ccccc1C1C=C(c2ccc3c(c2)OCO3)NC(c2ccc(F)c(Br)c2)N1 (configuration not stated),.,-,.,.,-,?
Cc1ccc(OCC(=O)Nc2ccc3nc(SCC(=O)N4CCOCC4)sc3c2)cc1,.,-,21µM,?,-,-
O=C(NCCc1c[nH]c2ccccc12)C(=O)NCC1OCCN1S(=O)(=O)c1ccccc1 (configuration not stated),-,-,?,?,-,-
O=C(NCC(c1ccc2c(c1)OCO2)N1CCN(c2ccccc2)CC1)c1ccccc1 (configuration not stated),.,-,10µM,13µM,-,?
O=C(/C=C/c1ccc(Cl)cc1)NC(=S)Nc1ccc(N2CCOCC2)c(Cl)c1,-,-,11.6µM,11.6µM,-,-
O=C1c2ccccc2S(=O)(=O)c2cc(C(=O)N3CCN(c4ccccc4)CC3)ccc21,?,.,.,?,-,-
C=CCC1(c2ccccc2)Oc2ccccc2-c2nc3cc(Cl)c(Cl)cc3nc21 (configuration not stated),.,-[21 µM],.,.,.,.
COc1ccccc1NC(=O)C1CCN(S(=O)(=O)c2ccc3[nH]c4c(c3c2)CCCCC4)CC1,.,-,?,?,-,?
COc1ccc(/C=C2/SC(=S)N(n3c(C)ccc3C)C2=O)cc1,-,-,14.6µM,?,-,-
CSc1ccc(Cl)c(C(=O)NCc2ccco2)c1,-,-,?,16µM,-,-
